Experimental data published in the supplement of paper PMC12819154, “High-throughput peptide-centric local stability assay extends protein–ligand identification to membrane proteins, tissues and bacteria” (Nature Structural & Molecular Biology, 2025).

compound: Cc1nc(Nc2ncc(C(=O)Nc3c(C)cccc3Cl)s2)cc(N2CCN(CCO)CC2)n1 [dasatinib]; assay: log2 fold change of tryptic peptide abundance, ligand vs vehicle (limited proteolysis) (log2 ratio); higher = more trypsin-susceptible (destabilized); conditions: ligand concentration: 5 uM; sample: K562 cleared lysate

Chain of UniProt P41240 (P41240 whole entry, looked up): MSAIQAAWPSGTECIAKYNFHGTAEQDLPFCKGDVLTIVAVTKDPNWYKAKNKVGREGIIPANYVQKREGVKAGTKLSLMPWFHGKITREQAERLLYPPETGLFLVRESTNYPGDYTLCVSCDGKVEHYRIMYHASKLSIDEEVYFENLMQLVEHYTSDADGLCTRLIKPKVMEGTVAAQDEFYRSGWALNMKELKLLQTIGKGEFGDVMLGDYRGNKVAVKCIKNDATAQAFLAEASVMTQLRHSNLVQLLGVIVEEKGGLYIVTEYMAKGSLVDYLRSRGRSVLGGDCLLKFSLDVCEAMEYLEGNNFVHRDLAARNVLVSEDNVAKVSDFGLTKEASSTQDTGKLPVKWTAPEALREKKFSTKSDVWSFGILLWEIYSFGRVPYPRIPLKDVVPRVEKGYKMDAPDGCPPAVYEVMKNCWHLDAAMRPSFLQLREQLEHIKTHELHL
Chain of UniProt Q9UL54 (Q9UL54 whole entry): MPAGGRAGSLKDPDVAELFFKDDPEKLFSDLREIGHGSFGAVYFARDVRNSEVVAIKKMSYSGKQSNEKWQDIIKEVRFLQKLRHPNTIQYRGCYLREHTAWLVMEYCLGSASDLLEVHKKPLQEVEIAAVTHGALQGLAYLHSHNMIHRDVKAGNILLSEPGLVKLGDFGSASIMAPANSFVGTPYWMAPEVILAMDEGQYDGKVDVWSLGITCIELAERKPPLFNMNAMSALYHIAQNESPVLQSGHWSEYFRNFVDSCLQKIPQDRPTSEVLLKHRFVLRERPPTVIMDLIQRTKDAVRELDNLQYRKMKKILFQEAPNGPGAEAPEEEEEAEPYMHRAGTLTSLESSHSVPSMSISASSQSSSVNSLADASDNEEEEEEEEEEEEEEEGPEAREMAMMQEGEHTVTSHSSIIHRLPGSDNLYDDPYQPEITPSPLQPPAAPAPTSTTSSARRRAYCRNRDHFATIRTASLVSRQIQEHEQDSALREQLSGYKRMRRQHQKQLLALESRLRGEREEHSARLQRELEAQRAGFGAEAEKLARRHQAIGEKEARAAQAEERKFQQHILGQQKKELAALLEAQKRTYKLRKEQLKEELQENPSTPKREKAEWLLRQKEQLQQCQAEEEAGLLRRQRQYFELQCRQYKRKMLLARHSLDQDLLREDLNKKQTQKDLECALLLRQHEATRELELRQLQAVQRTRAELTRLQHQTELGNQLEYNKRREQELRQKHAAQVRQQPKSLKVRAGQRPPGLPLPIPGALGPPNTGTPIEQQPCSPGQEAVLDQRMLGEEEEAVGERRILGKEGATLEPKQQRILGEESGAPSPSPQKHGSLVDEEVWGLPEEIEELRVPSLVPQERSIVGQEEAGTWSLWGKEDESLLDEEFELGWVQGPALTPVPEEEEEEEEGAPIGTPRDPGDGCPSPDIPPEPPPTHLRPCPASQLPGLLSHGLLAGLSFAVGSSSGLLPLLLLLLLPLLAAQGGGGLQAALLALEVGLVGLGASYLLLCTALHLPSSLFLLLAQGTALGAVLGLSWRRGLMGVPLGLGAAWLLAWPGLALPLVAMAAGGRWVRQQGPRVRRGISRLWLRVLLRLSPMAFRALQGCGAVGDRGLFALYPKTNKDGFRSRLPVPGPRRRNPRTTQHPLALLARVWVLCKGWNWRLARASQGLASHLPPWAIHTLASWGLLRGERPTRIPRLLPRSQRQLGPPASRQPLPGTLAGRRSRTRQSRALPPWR
Chain of UniProt Q9Y4K4 (Q9Y4K4 whole entry, looked up): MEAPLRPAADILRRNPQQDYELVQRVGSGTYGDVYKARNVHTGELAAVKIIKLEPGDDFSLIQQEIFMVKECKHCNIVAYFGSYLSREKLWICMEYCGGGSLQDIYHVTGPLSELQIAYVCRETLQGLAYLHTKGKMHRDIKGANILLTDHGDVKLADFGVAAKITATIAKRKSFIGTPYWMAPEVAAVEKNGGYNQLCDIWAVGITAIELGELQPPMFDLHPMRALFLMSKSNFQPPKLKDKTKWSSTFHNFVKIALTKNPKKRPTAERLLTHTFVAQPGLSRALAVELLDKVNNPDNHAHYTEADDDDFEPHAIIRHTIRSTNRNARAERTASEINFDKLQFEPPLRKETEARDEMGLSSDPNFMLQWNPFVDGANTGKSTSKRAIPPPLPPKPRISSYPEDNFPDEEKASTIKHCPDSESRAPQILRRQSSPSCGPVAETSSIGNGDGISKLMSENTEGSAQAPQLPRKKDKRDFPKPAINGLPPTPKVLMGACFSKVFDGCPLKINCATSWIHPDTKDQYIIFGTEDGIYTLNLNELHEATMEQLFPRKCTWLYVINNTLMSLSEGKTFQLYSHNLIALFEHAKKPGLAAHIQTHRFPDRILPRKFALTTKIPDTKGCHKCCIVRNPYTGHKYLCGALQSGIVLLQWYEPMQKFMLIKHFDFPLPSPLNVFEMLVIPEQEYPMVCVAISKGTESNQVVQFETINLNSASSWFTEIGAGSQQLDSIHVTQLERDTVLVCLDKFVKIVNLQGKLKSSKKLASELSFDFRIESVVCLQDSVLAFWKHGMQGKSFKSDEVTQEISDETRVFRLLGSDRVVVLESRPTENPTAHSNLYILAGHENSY
Chain of UniProt Q13418 (Q13418 whole entry): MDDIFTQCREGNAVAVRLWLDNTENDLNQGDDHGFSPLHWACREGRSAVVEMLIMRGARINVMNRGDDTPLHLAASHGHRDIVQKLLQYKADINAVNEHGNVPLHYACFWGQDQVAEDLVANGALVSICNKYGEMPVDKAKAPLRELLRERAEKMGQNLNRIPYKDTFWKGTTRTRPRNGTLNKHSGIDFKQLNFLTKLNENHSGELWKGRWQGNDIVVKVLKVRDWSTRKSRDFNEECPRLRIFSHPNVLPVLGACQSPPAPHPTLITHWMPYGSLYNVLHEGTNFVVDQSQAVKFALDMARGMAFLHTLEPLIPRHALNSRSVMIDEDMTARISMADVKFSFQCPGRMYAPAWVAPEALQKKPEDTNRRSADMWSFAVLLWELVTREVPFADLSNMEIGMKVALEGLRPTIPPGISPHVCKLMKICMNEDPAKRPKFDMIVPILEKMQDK

Going from “ARAF (peptide sequence: RLLSDCLK, peptide start residue: 544) (UniProt P10398)” to “MAP3K4 (peptide sequence: LGDFGCSVK, peptide start residue: 1479) (UniProt Q9Y6R4)”, the log2 fold change falls from 0.619 to -1.67.

Compared with “TYK2 (peptide sequence: EITQLSHLGQGTR, peptide start residue: 588) (UniProt P29597)”, “SYK (peptide sequence: GSEVTAMLEKGER, peptide start residue: 578) (UniProt P43405)” is higher in log2 fold change: -1.29 for the first, -0.709 for the second.

Going from “ABL2 (peptide sequence: NCLVGENHVVK, peptide start residue: 414) (UniProt P42684)” to “TAOK2 (peptide sequence: ELDNLQYR, peptide start residue: 299) (UniProt Q9UL54)”, the log2 fold change rises from -2.95 to 0.422.

First: ABHD4 (peptide sequence: VAGPWGPGLVQR, peptide start residue: 209) (UniProt Q8TB40)
Chain of UniProt Q8TB40 (Q8TB40 whole entry): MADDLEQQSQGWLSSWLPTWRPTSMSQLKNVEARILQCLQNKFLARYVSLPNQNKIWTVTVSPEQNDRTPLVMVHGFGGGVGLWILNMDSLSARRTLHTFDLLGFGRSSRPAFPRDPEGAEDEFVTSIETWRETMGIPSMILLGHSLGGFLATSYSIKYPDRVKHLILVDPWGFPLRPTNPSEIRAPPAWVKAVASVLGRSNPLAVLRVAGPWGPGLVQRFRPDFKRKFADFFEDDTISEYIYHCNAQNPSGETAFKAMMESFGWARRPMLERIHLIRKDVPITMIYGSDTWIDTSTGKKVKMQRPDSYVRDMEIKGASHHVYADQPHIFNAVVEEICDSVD
Second: UniProt P07947 (peptide sequence: LTTVCPTVKPQTQGLAK, peptide start residue: 251)
The log2 fold change of the first is lower: 0.933 for the first, 2.59 for the second.

Going from “GAK (peptide sequence: AIIQEVCFMK, peptide start residue: 81) (UniProt O14976)” to “ULK3 (peptide sequence: VIELPLRPLLSR, peptide start residue: 230) (UniProt Q6PHR2)”, the log2 fold change rises from -2.44 to -0.336.

Compared with “MAP4K5 (peptide sequence: LLTHTFVAQPGLSR, peptide start residue: 271) (UniProt Q9Y4K4)”, “UniProt Q13043 (peptide sequence: ATATQLLQHPFVR, peptide start residue: 270)” is higher in log2 fold change: -0.838 for the first, -0.627 for the second.

“TNIK (peptide sequence: NHSQRPATEQLMK, peptide start residue: 273) (UniProt Q9UKE5)” and “PYGB (peptide sequence: GLAGLGDVAEVR, peptide start residue: 18) (UniProt P11216)” are within 0.2 log units of each other in log2 fold change: -0.606 for the first, -0.49 for the second.

Going from “Jak2 (peptide sequence: VLPQDKEYYK, peptide start residue: 1000) (UniProt O60674)” to “UniProt Q13188 (peptide sequence: AGNILLNTEGHAK, peptide start residue: 152)”, the log2 fold change rises from -0.993 to -0.627.

Going from “UniProt Q9Y2K2 (peptide sequence: IGYYEIDR, peptide start residue: 63)” to “MAPK11 (peptide sequence: ILDFGLAR, peptide start residue: 167) (UniProt Q15759)”, the log2 fold change rises from -1.83 to -0.259.

First: MAP4K3 (peptide sequence: RNPQEDFELIQR, peptide start residue: 10) (UniProt Q8IVH8)
Second: PPAT (peptide sequence: TFIQPNMR, peptide start residue: 356) (UniProt Q06203)
Chain of UniProt Q06203 (Q06203 whole entry): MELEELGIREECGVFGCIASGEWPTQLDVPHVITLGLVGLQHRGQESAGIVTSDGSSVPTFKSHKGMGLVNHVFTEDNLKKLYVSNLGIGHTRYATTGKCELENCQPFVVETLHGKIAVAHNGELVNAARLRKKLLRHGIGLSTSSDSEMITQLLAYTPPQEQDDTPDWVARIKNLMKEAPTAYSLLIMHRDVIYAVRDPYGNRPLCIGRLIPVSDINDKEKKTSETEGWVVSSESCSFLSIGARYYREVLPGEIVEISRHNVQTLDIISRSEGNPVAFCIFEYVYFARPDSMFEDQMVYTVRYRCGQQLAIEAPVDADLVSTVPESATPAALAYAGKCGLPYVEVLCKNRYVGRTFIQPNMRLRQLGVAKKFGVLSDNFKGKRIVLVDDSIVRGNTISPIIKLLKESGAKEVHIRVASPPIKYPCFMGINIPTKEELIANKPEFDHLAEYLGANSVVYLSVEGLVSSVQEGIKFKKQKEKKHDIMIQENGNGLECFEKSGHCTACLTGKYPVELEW
The log2 fold change of the first is lower: -1.06 for the first, -0.503 for the second.

“UniProt P46781 (peptide sequence: ELLTLDEKDPRR, peptide start residue: 59)” and “FECH (peptide sequence: LFLDRDLMTLPIQNK, peptide start residue: 92) (UniProt P22830)” are within 0.2 log units of each other in log2 fold change: -0.304 for the first, -0.278 for the second.

First: UniProt Q8N4C8 (peptide sequence: NIATYYGAFIK, peptide start residue: 81)
Second: UniProt P36507 (peptide sequence: KLEELELDEQQKK, peptide start residue: 40)
The log2 fold change of the first is lower: -0.397 for the first, 0.445 for the second.

Going from “UniProt Q16513 (peptide sequence: IFETVNSVR, peptide start residue: 708)” to “UniProt Q9P289 (peptide sequence: GSFGEVFK, peptide start residue: 33)”, the log2 fold change falls from 0.751 to -0.606.

Going from “MAPK14 (peptide sequence: DLLIDEWK, peptide start residue: 331) (UniProt Q16539)” to “UniProt Q13163 (peptide sequence: DVKPSNMLVNTR, peptide start residue: 283)”, the log2 fold change rises from -1.32 to 1.77.

“CSK (peptide sequence: SGWALNMK, peptide start residue: 186) (UniProt P41240)” and “AASDHPPT (peptide sequence: IGQFVFAR, peptide start residue: 48) (UniProt Q9NRN7)” are within 0.2 log units of each other in log2 fold change: -0.697 for the first, -0.547 for the second.

Going from “PYGL (peptide sequence: NLAENISR, peptide start residue: 271) (UniProt P06737)” to “ILK (peptide sequence: DFNEECPR, peptide start residue: 234) (UniProt Q13418)”, the log2 fold change rises from -0.422 to 0.893.

First: TNK1 (peptide sequence: VADFGLVRPLGGAR, peptide start residue: 261) (UniProt Q13470)
Second: JAK1 (peptide sequence: NVLVESEHQVK, peptide start residue: 1008) (UniProt P23458)
The log2 fold change of the first is higher: -0.538 for the first, -1.51 for the second.

Going from “UniProt Q8NI60 (peptide sequence: VALLDFGATR, peptide start residue: 503)” to “UniProt Q02750 (peptide sequence: SYMSPER, peptide start residue: 228)”, the log2 fold change rises from -0.968 to 1.37.

Compared with “PAK2 (peptide sequence: LLQTSNITK, peptide start residue: 105) (UniProt Q13177)”, “UniProt Q9Y2U5 (peptide sequence: LLGQGAFGR, peptide start residue: 361)” is lower in log2 fold change: 0.206 for the first, -0.631 for the second.

First: LIMK2 (peptide sequence: GFFGQAIK, peptide start residue: 340) (UniProt P53671)
Second: UniProt Q16512 (peptide sequence: VLLSEFRPSGELFAIK, peptide start residue: 629)
Sequence (Q16512 whole entry, looked up): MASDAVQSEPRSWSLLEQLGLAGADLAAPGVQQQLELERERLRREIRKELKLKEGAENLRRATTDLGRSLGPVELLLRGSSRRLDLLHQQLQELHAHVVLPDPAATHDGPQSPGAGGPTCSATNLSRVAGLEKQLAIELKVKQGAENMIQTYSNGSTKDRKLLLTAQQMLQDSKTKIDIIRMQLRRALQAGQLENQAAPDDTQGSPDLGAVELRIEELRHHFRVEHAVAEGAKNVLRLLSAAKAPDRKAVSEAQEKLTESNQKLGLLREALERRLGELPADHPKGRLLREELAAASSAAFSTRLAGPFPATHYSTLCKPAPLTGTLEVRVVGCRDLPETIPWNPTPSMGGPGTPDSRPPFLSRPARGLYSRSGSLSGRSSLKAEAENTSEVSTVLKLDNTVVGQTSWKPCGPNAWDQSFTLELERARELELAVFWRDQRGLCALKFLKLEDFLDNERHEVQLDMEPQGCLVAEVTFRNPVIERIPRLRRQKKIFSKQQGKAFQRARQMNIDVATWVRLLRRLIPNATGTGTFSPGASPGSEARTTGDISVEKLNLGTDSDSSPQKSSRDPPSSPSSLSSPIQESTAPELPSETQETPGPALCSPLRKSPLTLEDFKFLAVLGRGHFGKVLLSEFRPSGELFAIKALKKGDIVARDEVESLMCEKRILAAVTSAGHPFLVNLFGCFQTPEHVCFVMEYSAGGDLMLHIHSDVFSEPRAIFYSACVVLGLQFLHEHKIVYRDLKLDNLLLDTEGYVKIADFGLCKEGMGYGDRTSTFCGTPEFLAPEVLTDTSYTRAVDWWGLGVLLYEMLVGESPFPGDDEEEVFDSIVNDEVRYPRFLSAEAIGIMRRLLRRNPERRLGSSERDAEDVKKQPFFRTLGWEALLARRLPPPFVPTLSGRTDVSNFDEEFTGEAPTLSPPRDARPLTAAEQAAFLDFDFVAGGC
The log2 fold change of the first is lower: -1.19 for the first, 1.18 for the second.
